Bioassay records (PubChem BioAssay)
KCNQ2 enhance: potentiators of rat KCNQ2 potassium channel; CHO-K1 KCNQ2, FluxOR thallium flux fluorescence; hits give high values; B-score at 10 µM; actives 0.54% (n = 310,000);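 active = fluorescence ratio B-score at least 3 SD of library B-scores, with initial fluorescence B-score within 3 of them, cut at about 5.3 in these data; same plate scores as AID 2156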;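 also: B-score of peak minus minimum over baseline fluorescence ratio after K+ and Tl+ stimulus; positive B-score means potentiation of KCNQ2 with more thallium influx and brighter signal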
Target sequence (O88943 whole entry, looked up): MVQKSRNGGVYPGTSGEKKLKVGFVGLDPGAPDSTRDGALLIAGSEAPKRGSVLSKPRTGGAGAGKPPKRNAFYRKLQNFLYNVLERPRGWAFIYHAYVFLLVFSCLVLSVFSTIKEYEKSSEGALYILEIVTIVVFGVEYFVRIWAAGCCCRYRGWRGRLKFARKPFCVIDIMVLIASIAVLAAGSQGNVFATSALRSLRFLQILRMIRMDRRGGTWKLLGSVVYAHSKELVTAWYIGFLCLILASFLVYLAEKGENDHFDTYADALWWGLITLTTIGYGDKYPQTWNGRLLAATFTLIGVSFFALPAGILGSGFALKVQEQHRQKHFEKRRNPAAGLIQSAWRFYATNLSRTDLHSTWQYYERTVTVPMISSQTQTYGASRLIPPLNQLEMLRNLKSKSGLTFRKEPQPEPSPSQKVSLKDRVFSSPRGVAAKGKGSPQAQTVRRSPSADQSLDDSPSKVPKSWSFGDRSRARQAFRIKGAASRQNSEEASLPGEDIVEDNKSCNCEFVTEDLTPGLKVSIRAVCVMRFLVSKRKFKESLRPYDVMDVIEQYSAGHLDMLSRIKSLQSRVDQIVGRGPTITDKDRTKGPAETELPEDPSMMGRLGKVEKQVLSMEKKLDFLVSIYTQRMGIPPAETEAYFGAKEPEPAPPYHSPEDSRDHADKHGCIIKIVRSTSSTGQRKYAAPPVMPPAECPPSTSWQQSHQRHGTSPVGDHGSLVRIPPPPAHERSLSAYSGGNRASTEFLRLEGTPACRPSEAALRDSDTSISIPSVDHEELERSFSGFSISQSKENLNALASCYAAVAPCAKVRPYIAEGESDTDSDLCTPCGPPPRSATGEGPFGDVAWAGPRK
KCNQ2 block: KCNQ2 (rat) channel inhibition. actives 1.1% (n = 310,000). O88943. AID 2156. CHO-K1 KCNQ2, FluxOR thallium flux, 20 min; hits give low values. B-score at 10 µM;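 active = fluorescence ratio B-score at most minus 3 library SDs, with starting brightness B-score within 2 library SDs, cut at about -5.5 in these data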
Of the large screens only hits and unclear results are named; the others gave an inactive call. This is a sample that favours compounds with a hit; in the whole collection about 1.6% have one here.

Cc1ccc(N=C2CCCCCN2C)c(C#N)c1	none (no result: KCNQ2 enhance)
Cc1ccc2oc(C(=O)N(Cc3ccc(N(C)C)cc3)CC3CCCO3)c(C)c2c1 (configuration not stated)	none (no result: KCNQ2 enhance)
Cc1ccccc1NC(=O)C1C2/C=C\CCCCC21 (configuration not stated)	KCNQ2 enhance 5.36
COC(=O)c1cc(=O)n(Cc2ccc(F)cc2)c(=Nc2ccccc2)s1	KCNQ2 block -5.8
O=C(NNc1c(Cl)cccc1Cl)c1cccs1	none (no result: KCNQ2 enhance)
CCN(CC)S(=O)(=O)c1cccc(-c2nnc(-c3ccc(C)cc3)o2)c1	none (no result: KCNQ2 enhance)
CC(C)C(c1nnnn1C1CCCC1)N(C)C1CCCCC1 (configuration not stated)	none
O=C(c1cc(-c2cccc(Cl)c2)nc2ccccc12)N1CCCC1	KCNQ2 block -8.1
CCCSC1=C(C#N)C(c2cccs2)C(C(=O)Nc2ccccc2)=C(C)N1 (configuration not stated)	KCNQ2 block -8.8
O=C(O)/C=C/C(=O)Nc1ccc(S(=O)(=O)Nc2nccs2)cc1	none (no result: KCNQ2 enhance)
COc1ccc(C2(C)NC(=O)N(CC(=O)Nc3ccc(Br)c(C)c3)C2=O)cc1OC (configuration not stated)	none
COc1nc(SC)nc(Cl)c1Cc1ccc(OC(C)C)cc1	none (no result: KCNQ2 enhance)
CC12CCC(=O)N1C(C(=O)Nc1ccc(SC(F)F)cc1)CS2 (configuration not stated)	none
Clc1ccc(-c2csc3ncnc(Cl)c23)cc1	none
Cn1ccsc1=NC(=O)c1cc(S(=O)(=O)N2CCOCC2)ccc1F	none
CC1(C)CC1C(=O)Nc1ccc([N+](=O)[O-])cc1Br (configuration not stated)	none
CC1Cc2c([nH]c3ccccc23)C2c3ccccc3CN12 (configuration not stated)	none (no result: KCNQ2 enhance)
CCCS(=O)(=O)c1nc(S(=O)(=O)c2ccc(Cl)cc2)c(N2CCC(O)CC2)s1	none
CCOC(=O)c1c(-c2cccs2)csc1NC(=O)CC(C)C	none (no result: KCNQ2 enhance)
O=C(Cn1nnc2c(cnn2-c2ccccc2)c1=O)NCc1cccs1	none (no result: KCNQ2 enhance)
O=C(Nc1ccccc1)Nc1ccccc1-n1ccnc1	none (no result: KCNQ2 enhance)
CC(=O)N/N=C/c1ccccc1OCCOc1cccc(C)c1	none
CC1=NN(C(=O)COc2ccccc2)C(O)(c2ccccc2)C1 (configuration not stated)	none
O=C(CN1CCN(S(=O)(=O)c2ccc(F)cc2)CC1)Nc1ccc(Cl)cn1	none
O=C(CC1SC(=Nc2ccccc2)N(CCc2c[nH]c3ccccc23)C1=O)Nc1ccccc1F (configuration not stated)	KCNQ2 block -6.69
O=C(c1ccc(Cn2cnnn2)cc1)N1CCCC(Nc2ccc(F)c(F)c2)C1 (configuration not stated)	none (no result: KCNQ2 enhance)
O=C(COC(=O)c1cccc(NS(=O)(=O)/C=C/c2ccccc2)c1)Nc1ccccc1OC(F)F	none (no result: KCNQ2 enhance)
CCc1cc(C(=O)N2CCCC(CO)(Cc3ccc(F)cc3)C2)n(C)n1 (configuration not stated)	none
COc1ccc(/C=C(/C(=O)Nc2ccccc2C(=O)NC(C)C)c2ccccc2)cc1	KCNQ2 block -7.9
c1ccc(-c2c(-c3ccccc3)n(Cc3ccco3)c3ncnc(NCCCn4ccnc4)c23)cc1	KCNQ2 block -10.7
COc1cc(/C=C(/NC(=O)c2ccccc2)C(=O)Nc2ccccc2)c([N+](=O)[O-])cc1OC	KCNQ2 block -6.64
O=[N+]([O-])c1ccc(Nc2nc(N/N=C\c3ccc4c(c3)OCO4)nc(N3CCCCC3)n2)cc1	KCNQ2 block -5.75
O=C(CNCCc1ccc(Cl)cc1)Nc1ccc(C(=O)N2CCCCC2)cc1	none (no result: KCNQ2 enhance)
CCOC(=O)C1CCN(C(c2cc3c(C)ccc(C)c3[nH]c2=O)c2nnnn2C2CCCCC2)CC1 (configuration not stated)	none (no result: KCNQ2 enhance)
COc1ccccc1Nc1nc(N)nc(CN2CCN(c3ccccc3F)CC2)n1	none
C/C(=C\c1ccccc1)C(=O)N1CCN(c2cccc(C(F)(F)F)c2)CC1	KCNQ2 block -6.2
O=C(Nc1cccc(Cl)c1N1CCCC1)c1ccc(Br)o1	KCNQ2 block -7.9
CC1(C)Cc2ccccc2C(N/N=C/c2ccc(Cl)cc2)=N1	none (no result: KCNQ2 enhance)
Cc1cc(Br)ccc1N=C1NC(=O)CS1	none (no result: KCNQ2 enhance)
Oc1oc(-c2ccccc2)nc1/C=N/c1nccs1	none
CC(C)[C@H](NC(=O)NC1CCCc2ccccc21)C(=O)O (some centres not stated)	none (no result: KCNQ2 enhance)
O=C(NNc1cc(N2CCOCC2)nc(N2CCOCC2)n1)c1ccc(Cl)c(Cl)c1	none
CCOC(=O)N(NC(=O)C(O)(C(C)C)C(C)C)c1ccccc1	none (no result: KCNQ2 enhance)
Cc1ccc(NS(=O)(=O)c2ccccc2Cl)c2c1CC(C)(C)O2	KCNQ2 block -5.99
CC(=O)c1ccc(N2C(=NC(=O)CCC3CCCC3)SC3CS(=O)(=O)CC32)cc1 (configuration not stated)	none (no result: KCNQ2 enhance)
COc1ccccc1N(Cc1ccccc1)S(=O)(=O)c1cccc(C(=O)Nc2ccc(C)cn2)c1	KCNQ2 block -7.14
Nc1cc(=O)[nH]n1C1CCCC1	none (no result: KCNQ2 enhance)
O=C1NC2(Nc3ccccc31)C(=O)Nc1ccc(Br)cc12 (configuration not stated)	KCNQ2 block -6.2
Cc1cc(C)n(-c2nc3ccccc3nc2N2CCCC2)n1	none (no result: KCNQ2 enhance)
CCOC(=O)Cc1csc(NC(=S)NC(=O)c2ccccc2Br)n1	KCNQ2 enhance 9.6
CCCN(CC(=O)Nc1ccccc1C)C(=O)C1CCN(c2ncnc3sc(C)c(C)c23)CC1	KCNQ2 block -6.85
O=C(COc1cccc(C(F)(F)F)c1)NCC(c1ccco1)N1CCCCC1 (configuration not stated)	KCNQ2 block -5.6
CCOC(=O)c1c(NC(=O)C(C)Sc2nnc(C)c(=O)[nH]2)sc2c1CCCC2 (configuration not stated)	none (no result: KCNQ2 enhance)
c1cncc(-c2nc(N3CCCCCC3)c3ccccc3n2)c1	KCNQ2 block -7.4
N#CC1=C(N)N=C(SCc2cccc3ccccc23)C(C(N)=O)C12CCCCC2 (configuration not stated)	none (no result: KCNQ2 enhance)
CCOC(=O)c1ccc(-n2c(C)nc3ccc(Br)cc3c2=O)cc1	none (no result: KCNQ2 enhance)
CCc1ccc(CNC(=O)c2ccc(OC3CCN(C(=O)COC)CC3)cc2)nc1	none
Cc1ccc(S(=O)(=O)Nc2c(C)nc3nc[nH]n3c2=O)c(C)c1	none
COc1ccc(N2CCN(C(c3cccs3)C(C)NC(=O)C(=O)N3CCCC3)CC2)cc1 (configuration not stated)	none
COc1ccc2ccccc2c1C1CC(=O)N2CN(C)CSC2=C1C#N (configuration not stated)	KCNQ2 block -6.9
O=C(NCc1ccco1)/C(=C\c1cccnc1)NC(=O)c1ccccc1F	none (no result: KCNQ2 enhance)
O=C(NCc1ccco1)C1CCN(C(=O)c2ccc([N+](=O)[O-])cc2)CC1	none (no result: KCNQ2 enhance)
N/C(Cc1ccc([N+](=O)[O-])cc1)=N\OC(=O)CC1CCCCC1	KCNQ2 enhance 8
COc1ccccc1N1CCN(C(c2cccs2)C(C)NC(=O)c2ccncc2)CC1 (configuration not stated)	none (no result: KCNQ2 enhance)
Cc1c(NC2=NC3(CCCCC3)Cc3ccccc32)c(=O)n(-c2ccccc2)n1C	none
C=CCn1c(SCc2c(C)noc2C)nc2sc3c(c2c1=O)CCCCC3	KCNQ2 block -6.5
Cn1c(=O)c2c(nc(Br)n2Cc2ccccc2Cl)n(C)c1=O	none (no result: KCNQ2 enhance)
Cc1ccc2c(c1)N/C(=C(\C=C(/Cl)[N+](=O)[O-])[N+](=O)[O-])N2	KCNQ2 block -6.77
Oc1ccc(C=NCCc2ccccc2)cc1	none
O=S(=O)(Nc1cccc(-c2ccc3nncn3n2)c1)c1cc(F)ccc1F	none
CCNS(=O)(=O)c1ccc(Br)c(OC)c1	none
CCn1c(C)nc2cc(C(=O)NNC(=O)CCC3CCCCC3)ccc21	none
CCn1c(C)cs/c1=N\C(=S)Nc1ccccc1C	none
